What follows are sequences tested on VDR:RXRa (NR concentration 270 nM, RXRa partner concentration 90 nM) (assay: PBM binding z-score (relative to random genomic background probes); higher = stronger binding; sequences stand for … in GC…GCGATTGACAGCGTAGAATGAAGG).
Procedure: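 Protein-binding microarray (Agilent 4x180K custom design, double-stranded 60-nt probes: 5' GC cap, 34-nt variable region, 24-nt constant primer region; full probe sequence given). Purified or IVT nuclear receptor:RXRα heterodimers (3:1 NR:RXRα, mostly 270:90 nM) or homodimers were incubated for 1 h in PBS with 2% milk and no ligand, then detected with Alexa488 antibodies. Fluorescence from o1-orientation probes (~5 replicates averaged) was converted to z-scores against 500 random hg19 background probes. Variable regions are seed direct-repeat (DR0–DR5) sites, all their single-nucleotide variants and half-site ablations.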

Sequence | PBM binding z-score
GTACCAAGCTGAATAGGTCGTTGATGAGTAGGCG | -0.239
ATCTCTAGGTAAGACTCAGATCAGTGAAGAACGC | 0.238
CAAACTAGGTCAAGGTCGAAGTCGGTTTGTGCCA | 3.27
ACTATTAGTTGTGACGAGGGCAACCGATAGGTTG | 0.506
CCAACTGGGGCAAGGTTACCATAACGCACAGCCA | 0.166
AGAATGAGGTTAAGATCAGGGACACAGAATACAT | 1.93
AATACAGGGTCATCGCAGGCCAGAGTACGCACAG | 5.31
TCTGCTAGGTCGACGATGGTCAGCTAATCTGCTA | -0.229
GCGACTGGGGCCTCAGCAGGTTACCATAACTTAA | -0.529
CCTATTGGGCCATTCAGAGGTCATTGATCATATG | 3.98
CAAACTAGGTCACCGCAAGGTCAAAGTCCGCATG | 6.39
CCAAACAGGTGAAAGGTAACTCAGTCTGGTACGC | 0.991
CCTAGTTGGTCATGGTCACACACGCTATAGGTAC | 0.655
CCTAGTGGGCCAAAAAGGTCATTGATGCCGATAA | 4.82
CCGAGTAGGTTATGGGGCATGCAGGCAACGGTGA | -0.196
GATCCAGGGTCAAGGCCAGAGTACGCGTATTGAT | 4.58
CGAACTAGGTCATCCAGGACAGTCAATACATTGA | 4.83
CAAACTCGGTCACAGAGGTCAAAGTCCGTGCGTA | 7.57
GCTGCTAGGTCTACTGATGGTCAGCTAAAGCTCG | -0.746
CCGACTGGGGCTGAAAGGTTACCATACCATCCGG | 0.343

Sequence | PBM binding z-score
GCTTGTAGATCAAGGTTACGAAAGACTAAGCTAA | 0.359
GCATACAGGTGAAACGCAGGTAACTCAGGGTGGC | -0.304
CTCGAAAGATCGGTTGAGGTGAGTATACGGATAA | -0.152
AATACACGGTCATCGTAGGCCAGAGTACGCACAG | 0.576
CGTCAAAGTTCAAGGTATCGTAACAGAAAGCAGC | 3.74
ATACCAAGGTGATCGTGAGGTCGTTTATACTAAC | 3.6
ACAGGCAGGTGATGAAGGTAACTCAGGCTATCAT | -0.0607
TTACCAAGGTGGAGGTCGTTGATCCCTCTGTAGA | 1.65
TCATATAGGTACTACAGGTGAAAGTCGGCATCTA | 0.876
ATCTCTAGGTGAGACTCAGTTCAGTGAAGAACGC | 0.863
CCTAGGTGGTCAGGAGGTCACACACCGGATATGA | 3.76
CAAACTAGGTCGCGAAAGGTCAAAGTCGAATGAC | 5.94
CCGAGAAGGTTATGGGGCATTCAGGCAACGGTGA | 0.66
TCTTGTAGTTCAACAGGAGGTTAAGAAAGATCGA | 2.57
ATCTCTATGTAACCAAGTTCAGTGAATGCCGAAC | 2.22
GCTGCTAGGTCAACTGCTGGTCAGCTAAAGCTCG | 1.38
GCTAATAGTTGAAAGGGCAACCGAATGATTCTCG | 0.767
AGAATGAGGTTACCAAAGATTAGGGAAACGCTTG | 1.05
TCTATTACTTGAAGGGCAACCGACGAGTCCGTTT | 1.28
GCGACCGGGGCAAAGCAGGTTACCATAAGGTTGG | 0.7

Source: the supplement of paper PMC6555819
